From the supplement of paper PMC11732987, “Enantioselective OTUD7B fragment discovery through chemoproteomics screening and high-throughput optimisation” (Communications Chemistry, 2025)

Legend:
Assay in all cases: log2 ratio of Biotin-Ahx-Ub-VS probe labelling (fragment/DMSO); higher = less target engagement (more negative = stronger competition), active = hit call of the paper (q ≤ 0.05, log2 ratio ≤ -1)
Settings in all cases: compound concentration: 200 uM; treatment time: 3 h
[1] = target: USP34 (UniProt Q70CQ2)
Sequence of USP34 (Q70CQ2 whole entry, the tested form may be a part): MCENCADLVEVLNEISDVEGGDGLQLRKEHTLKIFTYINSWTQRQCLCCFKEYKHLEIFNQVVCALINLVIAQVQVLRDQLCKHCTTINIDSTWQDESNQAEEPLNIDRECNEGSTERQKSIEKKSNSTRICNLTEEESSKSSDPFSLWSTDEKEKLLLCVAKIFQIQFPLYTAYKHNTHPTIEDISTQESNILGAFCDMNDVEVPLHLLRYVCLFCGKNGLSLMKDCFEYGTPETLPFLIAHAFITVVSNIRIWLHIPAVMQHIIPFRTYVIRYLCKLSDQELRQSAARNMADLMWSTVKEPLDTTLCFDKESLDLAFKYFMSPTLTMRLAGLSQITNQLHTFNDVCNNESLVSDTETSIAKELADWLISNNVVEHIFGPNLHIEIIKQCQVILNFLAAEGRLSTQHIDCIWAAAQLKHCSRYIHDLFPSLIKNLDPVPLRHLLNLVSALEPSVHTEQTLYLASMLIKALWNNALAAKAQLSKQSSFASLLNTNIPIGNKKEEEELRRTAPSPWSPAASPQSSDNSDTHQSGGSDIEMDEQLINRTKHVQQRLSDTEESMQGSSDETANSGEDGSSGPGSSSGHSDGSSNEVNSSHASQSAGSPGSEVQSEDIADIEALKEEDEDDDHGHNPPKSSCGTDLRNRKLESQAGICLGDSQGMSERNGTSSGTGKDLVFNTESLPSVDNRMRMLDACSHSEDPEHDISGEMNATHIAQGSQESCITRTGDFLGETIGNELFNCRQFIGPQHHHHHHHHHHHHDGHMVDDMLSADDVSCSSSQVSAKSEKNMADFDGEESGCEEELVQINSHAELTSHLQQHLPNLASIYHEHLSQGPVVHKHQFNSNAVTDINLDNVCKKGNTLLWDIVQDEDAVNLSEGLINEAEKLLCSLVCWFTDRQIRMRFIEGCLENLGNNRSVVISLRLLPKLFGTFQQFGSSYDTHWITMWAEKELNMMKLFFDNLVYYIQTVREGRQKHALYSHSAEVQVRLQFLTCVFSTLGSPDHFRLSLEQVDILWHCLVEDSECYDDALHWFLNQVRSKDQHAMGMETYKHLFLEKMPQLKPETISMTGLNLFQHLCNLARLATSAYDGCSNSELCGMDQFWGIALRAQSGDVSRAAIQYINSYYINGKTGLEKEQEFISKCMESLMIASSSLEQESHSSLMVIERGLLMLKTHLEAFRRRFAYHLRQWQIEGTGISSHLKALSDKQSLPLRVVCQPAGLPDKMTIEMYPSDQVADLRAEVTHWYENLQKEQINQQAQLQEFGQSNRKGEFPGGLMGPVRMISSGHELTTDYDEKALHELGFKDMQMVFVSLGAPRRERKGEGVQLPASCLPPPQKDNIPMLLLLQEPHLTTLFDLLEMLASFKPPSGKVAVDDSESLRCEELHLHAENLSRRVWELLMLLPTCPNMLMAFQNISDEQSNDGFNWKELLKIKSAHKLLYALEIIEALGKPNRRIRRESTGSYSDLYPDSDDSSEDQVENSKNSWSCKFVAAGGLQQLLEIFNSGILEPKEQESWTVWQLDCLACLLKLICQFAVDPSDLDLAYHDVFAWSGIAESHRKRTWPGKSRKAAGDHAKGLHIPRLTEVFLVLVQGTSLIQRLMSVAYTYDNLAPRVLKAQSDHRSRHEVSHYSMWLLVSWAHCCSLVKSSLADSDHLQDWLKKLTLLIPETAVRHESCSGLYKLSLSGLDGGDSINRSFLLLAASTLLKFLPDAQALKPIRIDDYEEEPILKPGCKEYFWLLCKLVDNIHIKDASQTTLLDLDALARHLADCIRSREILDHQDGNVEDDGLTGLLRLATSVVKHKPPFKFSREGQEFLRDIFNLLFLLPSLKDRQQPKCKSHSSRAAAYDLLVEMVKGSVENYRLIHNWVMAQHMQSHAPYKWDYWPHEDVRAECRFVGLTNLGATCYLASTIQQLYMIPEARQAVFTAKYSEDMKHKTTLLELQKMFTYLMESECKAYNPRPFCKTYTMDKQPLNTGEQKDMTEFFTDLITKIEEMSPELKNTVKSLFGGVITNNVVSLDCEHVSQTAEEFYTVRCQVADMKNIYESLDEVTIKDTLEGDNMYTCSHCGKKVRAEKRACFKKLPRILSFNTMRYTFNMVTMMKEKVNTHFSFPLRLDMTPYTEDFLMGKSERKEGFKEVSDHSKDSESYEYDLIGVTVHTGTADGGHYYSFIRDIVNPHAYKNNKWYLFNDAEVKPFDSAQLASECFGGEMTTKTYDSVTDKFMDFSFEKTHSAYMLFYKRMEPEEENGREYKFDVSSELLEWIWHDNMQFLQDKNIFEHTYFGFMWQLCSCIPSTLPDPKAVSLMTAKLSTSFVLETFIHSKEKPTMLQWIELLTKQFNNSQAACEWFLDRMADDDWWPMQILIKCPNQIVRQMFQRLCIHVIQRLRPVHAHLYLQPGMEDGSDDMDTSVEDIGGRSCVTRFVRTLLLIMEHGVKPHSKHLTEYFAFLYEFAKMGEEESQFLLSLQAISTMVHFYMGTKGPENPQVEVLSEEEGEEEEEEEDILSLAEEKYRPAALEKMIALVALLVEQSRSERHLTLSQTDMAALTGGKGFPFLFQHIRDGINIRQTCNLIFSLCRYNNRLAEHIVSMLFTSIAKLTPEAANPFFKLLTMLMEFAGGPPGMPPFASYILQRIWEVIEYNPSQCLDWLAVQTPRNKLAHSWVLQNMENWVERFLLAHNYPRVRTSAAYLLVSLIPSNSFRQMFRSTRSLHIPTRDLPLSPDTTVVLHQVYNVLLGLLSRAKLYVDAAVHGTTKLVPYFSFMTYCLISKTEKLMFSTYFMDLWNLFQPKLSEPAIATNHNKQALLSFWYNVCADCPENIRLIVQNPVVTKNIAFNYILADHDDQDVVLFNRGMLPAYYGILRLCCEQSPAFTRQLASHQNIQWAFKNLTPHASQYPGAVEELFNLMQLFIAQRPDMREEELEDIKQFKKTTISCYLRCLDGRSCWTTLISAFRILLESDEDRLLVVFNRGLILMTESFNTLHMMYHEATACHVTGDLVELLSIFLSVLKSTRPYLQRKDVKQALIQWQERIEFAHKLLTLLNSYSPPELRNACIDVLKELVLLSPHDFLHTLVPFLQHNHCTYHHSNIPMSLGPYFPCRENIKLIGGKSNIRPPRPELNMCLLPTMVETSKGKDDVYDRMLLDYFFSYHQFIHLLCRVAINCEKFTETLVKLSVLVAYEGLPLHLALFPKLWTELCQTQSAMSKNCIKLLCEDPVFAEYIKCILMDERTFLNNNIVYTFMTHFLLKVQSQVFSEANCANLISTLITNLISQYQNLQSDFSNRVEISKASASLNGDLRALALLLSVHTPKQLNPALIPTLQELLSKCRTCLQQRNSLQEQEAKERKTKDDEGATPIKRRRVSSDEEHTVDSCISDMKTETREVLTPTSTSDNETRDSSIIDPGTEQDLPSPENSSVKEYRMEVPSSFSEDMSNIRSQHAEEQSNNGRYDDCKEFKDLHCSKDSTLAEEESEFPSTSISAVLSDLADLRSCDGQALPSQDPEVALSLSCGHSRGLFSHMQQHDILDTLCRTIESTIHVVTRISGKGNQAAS
Method in brief: (§1)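 Values give the average log2 ratio of fragment to vehicle, assessed by unpaired t-test on global-median-normalised Spectronaut label-free quantities. Proteins needed ≥2 unique peptides. HEK293T lysate (495 µg per sample) was treated in triplicate with fragment at 200 µM or vehicle for 3 h and then with Biotin-Ahx-Ub-VS at 0.5 µM final for 1 h. Labelled DUBs were NeutrAvidin-enriched, digested and run by diaPASEF LC-MS/MS.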

[2] = target: T1, USP36 (UniProt Q9P275)
T1 sequence (whole entry): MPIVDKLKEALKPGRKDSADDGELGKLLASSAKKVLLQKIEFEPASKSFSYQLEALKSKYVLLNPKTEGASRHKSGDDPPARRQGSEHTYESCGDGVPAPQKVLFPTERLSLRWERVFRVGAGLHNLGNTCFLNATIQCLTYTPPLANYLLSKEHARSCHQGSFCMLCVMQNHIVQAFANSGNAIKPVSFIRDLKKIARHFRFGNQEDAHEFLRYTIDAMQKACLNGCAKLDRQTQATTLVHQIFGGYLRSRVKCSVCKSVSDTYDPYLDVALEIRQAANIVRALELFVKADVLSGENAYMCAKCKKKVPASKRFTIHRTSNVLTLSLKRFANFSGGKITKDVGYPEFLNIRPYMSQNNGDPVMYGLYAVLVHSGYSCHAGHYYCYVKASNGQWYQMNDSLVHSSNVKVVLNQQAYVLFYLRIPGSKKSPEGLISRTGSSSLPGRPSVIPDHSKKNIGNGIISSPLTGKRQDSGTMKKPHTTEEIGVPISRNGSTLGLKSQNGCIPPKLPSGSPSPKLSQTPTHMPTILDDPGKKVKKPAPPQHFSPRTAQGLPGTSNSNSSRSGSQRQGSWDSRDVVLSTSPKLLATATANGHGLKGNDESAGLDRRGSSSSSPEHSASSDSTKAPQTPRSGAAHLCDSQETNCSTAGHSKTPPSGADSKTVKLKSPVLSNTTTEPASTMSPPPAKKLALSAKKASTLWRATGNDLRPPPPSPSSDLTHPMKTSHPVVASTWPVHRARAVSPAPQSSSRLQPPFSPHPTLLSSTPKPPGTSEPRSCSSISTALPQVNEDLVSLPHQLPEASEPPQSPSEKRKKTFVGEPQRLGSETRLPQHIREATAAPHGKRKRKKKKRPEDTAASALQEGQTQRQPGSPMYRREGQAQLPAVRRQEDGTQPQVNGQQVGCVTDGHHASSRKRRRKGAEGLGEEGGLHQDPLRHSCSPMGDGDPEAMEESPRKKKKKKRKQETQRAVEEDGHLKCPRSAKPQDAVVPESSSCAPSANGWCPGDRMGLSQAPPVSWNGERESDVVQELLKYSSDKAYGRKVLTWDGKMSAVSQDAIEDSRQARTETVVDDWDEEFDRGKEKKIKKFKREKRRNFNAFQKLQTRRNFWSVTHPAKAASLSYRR
Method in brief: as §1

[3] = target: T2, USP38 (UniProt Q8NB14)
T2 sequence (whole entry): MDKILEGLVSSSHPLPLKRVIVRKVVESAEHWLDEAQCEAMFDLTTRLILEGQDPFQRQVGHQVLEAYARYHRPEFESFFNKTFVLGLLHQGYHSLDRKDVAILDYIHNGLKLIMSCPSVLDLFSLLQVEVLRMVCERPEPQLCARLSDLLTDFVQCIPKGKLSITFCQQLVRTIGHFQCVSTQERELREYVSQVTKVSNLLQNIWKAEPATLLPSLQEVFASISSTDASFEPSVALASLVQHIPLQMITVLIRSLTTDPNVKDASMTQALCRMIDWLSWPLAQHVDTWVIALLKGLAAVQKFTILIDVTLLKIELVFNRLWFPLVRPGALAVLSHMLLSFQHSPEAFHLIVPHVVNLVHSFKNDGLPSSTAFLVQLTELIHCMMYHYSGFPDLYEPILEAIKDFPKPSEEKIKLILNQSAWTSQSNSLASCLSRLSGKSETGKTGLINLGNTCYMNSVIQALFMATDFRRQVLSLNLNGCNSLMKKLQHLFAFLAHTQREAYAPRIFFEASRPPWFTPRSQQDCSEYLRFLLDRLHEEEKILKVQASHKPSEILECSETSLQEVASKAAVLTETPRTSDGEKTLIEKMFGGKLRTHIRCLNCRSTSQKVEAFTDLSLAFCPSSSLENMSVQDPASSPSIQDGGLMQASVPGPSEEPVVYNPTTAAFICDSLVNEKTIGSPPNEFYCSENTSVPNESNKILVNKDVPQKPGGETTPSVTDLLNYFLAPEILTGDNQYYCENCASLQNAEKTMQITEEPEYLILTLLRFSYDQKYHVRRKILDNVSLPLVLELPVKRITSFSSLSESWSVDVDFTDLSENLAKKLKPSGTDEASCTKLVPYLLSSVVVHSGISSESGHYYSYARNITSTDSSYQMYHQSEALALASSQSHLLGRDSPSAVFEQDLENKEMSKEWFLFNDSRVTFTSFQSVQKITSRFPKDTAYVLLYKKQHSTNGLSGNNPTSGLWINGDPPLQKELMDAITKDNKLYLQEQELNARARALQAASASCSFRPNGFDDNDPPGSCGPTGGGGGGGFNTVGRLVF
Method in brief: as §1

[4] = target: T3, USP39 (UniProt Q53GS9)
T3 sequence (whole entry): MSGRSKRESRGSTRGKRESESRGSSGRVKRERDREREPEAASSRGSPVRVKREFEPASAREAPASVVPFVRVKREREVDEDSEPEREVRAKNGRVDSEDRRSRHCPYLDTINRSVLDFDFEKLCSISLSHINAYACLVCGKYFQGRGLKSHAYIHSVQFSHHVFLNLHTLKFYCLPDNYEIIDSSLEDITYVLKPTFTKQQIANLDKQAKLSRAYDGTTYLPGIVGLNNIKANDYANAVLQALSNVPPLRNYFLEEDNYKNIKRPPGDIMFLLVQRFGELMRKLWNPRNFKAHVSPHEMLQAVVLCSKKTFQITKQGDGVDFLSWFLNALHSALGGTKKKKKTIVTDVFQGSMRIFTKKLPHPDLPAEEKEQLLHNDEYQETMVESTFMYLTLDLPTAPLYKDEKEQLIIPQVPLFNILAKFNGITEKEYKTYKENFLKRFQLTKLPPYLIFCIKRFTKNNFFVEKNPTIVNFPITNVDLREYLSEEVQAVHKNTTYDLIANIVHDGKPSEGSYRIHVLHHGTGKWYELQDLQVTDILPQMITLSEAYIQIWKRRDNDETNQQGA
Method in brief: as §1

[5] = target: T4, USP4 (UniProt Q13107)
T4 sequence (whole entry): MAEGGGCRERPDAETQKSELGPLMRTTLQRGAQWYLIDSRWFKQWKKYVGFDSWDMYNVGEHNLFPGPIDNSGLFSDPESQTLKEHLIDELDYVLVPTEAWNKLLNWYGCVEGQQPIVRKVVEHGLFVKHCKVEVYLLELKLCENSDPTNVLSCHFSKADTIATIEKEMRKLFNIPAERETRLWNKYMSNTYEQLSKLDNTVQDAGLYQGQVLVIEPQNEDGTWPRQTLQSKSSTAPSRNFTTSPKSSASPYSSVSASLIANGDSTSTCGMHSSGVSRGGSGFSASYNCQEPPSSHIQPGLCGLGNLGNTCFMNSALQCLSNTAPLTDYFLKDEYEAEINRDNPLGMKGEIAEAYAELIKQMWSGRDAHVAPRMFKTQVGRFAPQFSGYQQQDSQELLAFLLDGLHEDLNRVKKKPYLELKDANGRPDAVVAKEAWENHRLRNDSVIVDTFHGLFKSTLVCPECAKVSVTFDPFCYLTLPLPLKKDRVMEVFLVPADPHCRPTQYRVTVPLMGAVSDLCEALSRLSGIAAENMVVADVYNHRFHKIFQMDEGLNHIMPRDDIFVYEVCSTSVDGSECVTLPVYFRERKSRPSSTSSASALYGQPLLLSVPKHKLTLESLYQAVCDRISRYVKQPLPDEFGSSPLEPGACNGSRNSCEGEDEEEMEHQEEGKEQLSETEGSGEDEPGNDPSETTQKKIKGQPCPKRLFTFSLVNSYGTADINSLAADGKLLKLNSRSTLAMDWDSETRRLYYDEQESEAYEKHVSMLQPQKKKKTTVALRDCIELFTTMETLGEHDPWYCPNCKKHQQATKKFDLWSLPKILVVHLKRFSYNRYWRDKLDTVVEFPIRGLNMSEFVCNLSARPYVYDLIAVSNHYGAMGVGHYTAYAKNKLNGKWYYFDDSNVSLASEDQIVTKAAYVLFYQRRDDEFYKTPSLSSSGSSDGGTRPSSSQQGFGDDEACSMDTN
Method in brief: as §1

Measured: log2 ratio of Biotin-Ahx-Ub-VS probe labelling

CN1C(=O)c2ccc(NC(=O)CCl)cc2C1=O
inactive: [1] -0.233 | [2] 0.0568 | [3] -0.169 | [4] 0.16 | [5] -0.181
